Measured values from PubChem BioAssay (NCI).
Where “and” joins values, the source holds several entries; their conditions need not be identical. Equal entries are not always repeated. Compounds without any hit were thinned out: in the full panel of roughly 83,000, 20% have a hit.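 Values shown are percent growth following 48 h exposure of cells in 96-well plates to a single concentration of compound; below 10 was considered active.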 Calls of active or inactive are those of the source.

Assays:
Assay in all cases: NCI-60 one-dose screen, 48 h (100 = growth as untreated, 0 = no growth, -100 = all killed)
Settings in all cases: 10 µM unless noted
NCI-H23 lung = test system: NCI-H23 lung
NCI-H226 lung = test system: NCI-H226 lung
NCI-H322M lung = test system: NCI-H322M lung
HOP-62 NSCLC = test system: HOP-62 NSCLC
NCI-H460 lung = test system: NCI-H460 lung
HOP-92 NSCLC = test system: HOP-92 NSCLC
NCI-H522 lung = test system: NCI-H522 lung
A549/ATCC NSCLC = test system: A549/ATCC NSCLC
786-0 renal = test system: 786-0 renal
COLO 205 colon = test system: COLO 205 colon
DU-145 prostate = test system: DU-145 prostate
K-562 leukemia = test system: K-562 leukemia
MALME-3M melanoma = test system: MALME-3M melanoma
MDA-MB-231 breast = test system: MDA-MB-231 breast
RXF 393 renal = test system: RXF 393 renal
SF-268 CNS = test system: SF-268 CNS
SF-295 CNS = test system: SF-295 CNS
SF-539 CNS = test system: SF-539 CNS
UACC-257 melanoma = test system: UACC-257 melanoma
M14 melanoma = test system: M14 melanoma

Structure (SMILES)	growth (NCI-H23 lung)	growth (NCI-H226 lung)	growth (NCI-H322M lung)	growth (HOP-62 NSCLC)	growth (NCI-H460 lung)	growth (HOP-92 NSCLC)	growth (NCI-H522 lung)	growth (A549/ATCC NSCLC)	growth (786-0 renal)	growth (COLO 205 colon)	growth (DU-145 prostate)	growth (K-562 leukemia)	growth (MALME-3M melanoma)	growth (MDA-MB-231 breast)	growth (RXF 393 renal)	growth (SF-268 CNS)	growth (SF-295 CNS)	growth (SF-539 CNS)	growth (UACC-257 melanoma)	growth (M14 melanoma)
NS(=O)(=O)OCC1OC(n2cnc3cncnc32)C(O)C1O (stereo not given)	6.16% [0.1 µM] (active) and 3.98% [0.1 µM] (active)	16.8% [0.1 µM] (inactive)	-26.7% [0.1 µM] (active) and 12.1% [0.1 µM] (inactive)	-21.5% [0.1 µM] (active) and -12.7% [0.1 µM] (active)	2.5% [0.1 µM] (active) and 0.409% [0.1 µM] (active)	10.2% [0.1 µM] (inactive) and 3.58% [0.1 µM] (active)	2.73% [0.1 µM] (active) and -11.8% [0.1 µM] (active)	11.1% [0.1 µM] (inactive) and 13.4% [0.1 µM] (inactive)	8.57% [0.1 µM] (active) and 11.9% [0.1 µM] (inactive)	32.2% [0.1 µM] (inactive) and 27.1% [0.1 µM] (inactive)	13.2% [0.1 µM] (inactive)	9.29% [0.1 µM] (active) and 7.85% [0.1 µM] (active)	81.6% [0.1 µM] (inactive) and 50.7% [0.1 µM] (inactive)	-25.1% [0.1 µM] (active) and -14.3% [0.1 µM] (active)	11.7% [0.1 µM] (inactive) and 1.25% [0.1 µM] (active)	9.46% [0.1 µM] (active) and 13.5% [0.1 µM] (inactive)	24% [0.1 µM] (inactive)	-2.66% [0.1 µM] (active) and -4.82% [0.1 µM] (active)	60.8% [0.1 µM] (inactive) and 58.2% [0.1 µM] (inactive)	31.1% [0.1 µM] (inactive) and 16.6% [0.1 µM] (inactive)
COc1cc(CO)cc2cc3ccccc3nc12	97.3% (inactive)	79.4% (inactive)	115% (inactive)	95.7% (inactive)	105% (inactive)	103% (inactive)	96.8% (inactive)	104% (inactive)	97.8% (inactive)	107% (inactive)	106% (inactive)	90.7% (inactive)	112% (inactive)	101% (inactive)	115% (inactive)	100% (inactive)	102% (inactive)	102% (inactive)	105% (inactive)	105% (inactive)
Cc1ccc(-c2nc(SCC(=O)c3ccc(C#N)cc3)[nH]c(=O)c2C#N)cc1	105% (inactive)	110% (inactive)	106% (inactive)	103% (inactive)	115% (inactive)	108% (inactive)	82.1% (inactive)	98.4% (inactive)	96.1% (inactive)	88.9% (inactive)	102% (inactive)	96.3% (inactive)	99.2% (inactive)	100% (inactive)	117% (inactive)	96% (inactive)	103% (inactive)	92.2% (inactive)	100% (inactive)	96.7% (inactive)
C[C@@H]1CC[C@@H]2[C@@H]1[C@H](OC(=O)/C=C/c1ccccc1)[C@]1(c3ccccc3)C[C@@H](NC(=O)CO)[C@@]2(C)O1	97.7% (inactive)	88.8% (inactive)	98.2% (inactive)	96.8% (inactive)	105% (inactive)	65.5% (inactive)	82.3% (inactive)	95% (inactive)	101% (inactive)	99.7% (inactive)	107% (inactive)	84.4% (inactive)	98.6% (inactive)	96.9% (inactive)	83.2% (inactive)	93.6% (inactive)	93.8% (inactive)	97.9% (inactive)	93% (inactive)	105% (inactive)
O=c1c2c([nH]c3ccccc13)CCCC2	100% (inactive) and 68.1% (inactive)	100% (inactive)	113% (inactive) and 77.7% (inactive)	98.5% (inactive) and 40.1% (inactive)	99.8% (inactive) and 22.8% (inactive)	83.9% (inactive) and 52.4% (inactive)	92.4% (inactive) and 37.6% (inactive)	93.8% (inactive) and 56.3% (inactive)	107% (inactive) and 74.3% (inactive)	94.5% (inactive) and 8.36% (active)	106% (inactive) and 70.7% (inactive)	95.9% (inactive) and 11.3% (inactive)	104% (inactive) and 36.8% (inactive)	95.8% (inactive) and 54.9% (inactive)	105% (inactive) and 63.4% (inactive)	98.8% (inactive) and 53.2% (inactive)	95.4% (inactive) and 13.1% (inactive)	99.5% (inactive) and 46% (inactive)	100% (inactive) and 58.8% (inactive)	98.5% (inactive) and 15.6% (inactive)
Nn1c(-c2ccc(Cl)cc2)nc2c(-c3ccc(Cl)cc3)nc3ccc(Cl)cc3c2c1=O	56.3% (inactive)	1.77% (active)	35.3% (inactive)	-78.2% (active)	-63.2% (active)	27.4% (inactive)	48.9% (inactive)	-61.2% (active)	-65.3% (active)	22.3% (inactive)	-32.5% (active)	18.5% (inactive)	10.1% (inactive)	36.6% (inactive)	1.11% (active)	14.8% (inactive)	22.6% (inactive)	14.1% (inactive)	3.36% (active)	-0.438% (active)
CNC(=O)c1cc(Oc2ccc3nc(NC(=O)Nc4ccc(C(F)(F)F)cc4)sc3c2)ccn1	63.4% (inactive)	85.6% (inactive)	80.5% (inactive)	67.4% (inactive)	33.4% (inactive)	74.4% (inactive)	42.4% (inactive)	1.79% (active)	35.4% (inactive)	58.7% (inactive)	48.9% (inactive)	76.3% (inactive)	20.8% (inactive)	63.5% (inactive)	85.5% (inactive)	65% (inactive)	63.2% (inactive)	82.2% (inactive)	86.7% (inactive)	35.8% (inactive)
Cn1cc(-c2nonc2-c2cn(C)c3ccc(Br)cc23)c2ccccc21	56.4% (inactive)	71.3% (inactive)	64% (inactive)	25.8% (inactive)	12.9% (inactive)	44.4% (inactive)	8.18% (active)	40.1% (inactive)	33.3% (inactive)	29.6% (inactive)	53% (inactive)	13.3% (inactive)	30.2% (inactive)	45.5% (inactive)	42.4% (inactive)	37.3% (inactive)	16.4% (inactive)	-0.366% (active)	49.5% (inactive)	17.7% (inactive)
CN(Cc1ccccc1)c1nc(Cl)c(C2CC(c3ccc4c(c3)OCO4)=NN2c2cc(Cl)cc(Cl)c2)s1 (stereo not given)	96.2% (inactive)	102% (inactive)	99.9% (inactive)	89.2% (inactive)	103% (inactive)	99% (inactive)	94.2% (inactive)	90.7% (inactive)	90% (inactive)	93.6% (inactive)	101% (inactive)	90.2% (inactive)	95% (inactive)	101% (inactive)	109% (inactive)	94.8% (inactive)	93.8% (inactive)	103% (inactive)	106% (inactive)	99.5% (inactive)
C=C(CNCCO)[C@@H]1CC[C@]2(CO)CC[C@]3(C)[C@H](CC[C@@H]4[C@@]5(C)CCC(NCCc6ccc(O)cc6)C(C)(C)[C@@H]5CC[C@]43C)[C@@H]12 (stereo not given in full)	-63% (active)	-47.6% (active)	-41% (active)	-84.4% (active)	-80.4% (active)	-66.1% (active)	-79.5% (active)	-71.3% (active)	-92.8% (active)	-84.4% (active)	-84.1% (active)	-57.3% (active)	-86.8% (active)	-80% (active)	-85.7% (active)	-74.8% (active)	-85.4% (active)	-93.6% (active)	-86.3% (active)	-91.6% (active)
Cc1cnc(C(=O)NNc2nc3sc4c(c3c(=O)[nH]2)C(C)CCC4)cn1 (stereo not given)	22.9% (inactive)	-8.7% (active)	25.3% (inactive)	8.82% (active)	5.04% (active)	43.6% (inactive)	26.1% (inactive)	12.3% (inactive)	11.2% (inactive)	11.2% (inactive)	22.6% (inactive)	14% (inactive)	15.9% (inactive)	42.8% (inactive)	6.15% (active)	16.7% (inactive)	23.4% (inactive)	10.1% (inactive)	1.78% (active)	0.29% (active)
N#CC1=C(N)Oc2c(sc3c(Br)cccc23)C1c1ccccn1 (stereo not given)	53.3% (inactive)	41.2% (inactive)	51.1% (inactive)	30.9% (inactive)	20.4% (inactive)	35.3% (inactive)	-14.1% (active)	40.1% (inactive)	27.2% (inactive)	6.4% (active)	51.2% (inactive)	15.2% (inactive)	45.4% (inactive)	59.8% (inactive)	13.5% (inactive)	41.5% (inactive)	18% (inactive)	6.33% (active)	51.1% (inactive)	28.1% (inactive)
CCOC(=O)N(O)c1ccc(/C=C/c2ccccc2)cc1	75.9% (inactive) and 51.3% (inactive)	-39.4% (active)	79.6% (inactive) and 76.4% (inactive)	66.5% (inactive)	23.5% (inactive) and 22% (inactive)	67.4% (inactive)	67.5% (inactive) and 48.4% (inactive)	44% (inactive) and 77.1% (inactive)	70.3% (inactive) and 73.7% (inactive)	88.5% (inactive) and 84.7% (inactive)	65.7% (inactive) and 61.4% (inactive)	39.9% (inactive) and 40.3% (inactive)	96.6% (inactive) and 117% (inactive)	67.3% (inactive) and 54% (inactive)	76.8% (inactive) and 69.1% (inactive)	86.3% (inactive) and 81.3% (inactive)	41.7% (inactive) and 11.4% (inactive)	96.5% (inactive) and 85.1% (inactive)	-40.5% (active) and -36.8% (active)	66.7% (inactive) and 58.8% (inactive)
